For seven sequences, binding signal results are on record in publication PMC7862700, “An all-to-all approach to the identification of sequence-specific readers for epigenetic DNA modifications on cytosine”.

What all share (assay): DAPPL (digital affinity profiling via proximity ligation, sequencing); 10 mM Tris-HCl pH 7.5, 50 mM NaCl, 1 mM DTT, 4% glycerol, room temperature, 30 min; GST-TFs on glutathione beads, 16-mer random dsDNA library, 0.1% formaldehyde crosslink after washing; high values mean tight binding
What all share (details): protein: recombinant; tags: N-terminal GST; dsDNA, one strand shown

The target of experiment [1] is T1, ERF (Homo sapiens, UniProt P50548 1-548).
T1 sequence: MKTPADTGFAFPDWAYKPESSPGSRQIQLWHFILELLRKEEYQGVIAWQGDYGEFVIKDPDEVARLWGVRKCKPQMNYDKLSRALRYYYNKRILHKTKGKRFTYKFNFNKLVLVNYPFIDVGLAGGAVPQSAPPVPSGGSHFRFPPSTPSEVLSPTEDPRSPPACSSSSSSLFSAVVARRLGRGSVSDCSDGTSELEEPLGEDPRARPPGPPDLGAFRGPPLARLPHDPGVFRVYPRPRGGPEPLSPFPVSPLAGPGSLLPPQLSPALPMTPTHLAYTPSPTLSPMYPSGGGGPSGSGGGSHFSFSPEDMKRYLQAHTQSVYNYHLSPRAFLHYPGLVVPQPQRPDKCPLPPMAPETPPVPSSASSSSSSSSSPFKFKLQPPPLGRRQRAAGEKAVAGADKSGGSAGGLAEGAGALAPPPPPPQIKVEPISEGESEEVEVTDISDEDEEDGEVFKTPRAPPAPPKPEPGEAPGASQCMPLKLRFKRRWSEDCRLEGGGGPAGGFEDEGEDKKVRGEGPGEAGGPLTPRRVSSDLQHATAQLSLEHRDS
A digest of the protocol: (§1)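 Sequencing on an Illumina NextSeq500 followed washing, crosslinking with 0.1% formaldehyde, proximity ligation (BsaI/T4 ligase, 1 h, 37 °C) and PCR amplification of pools that had been incubated for 30 min at room temperature with 200 nmole of a random double-stranded 16-mer DNA library in Tris/NaCl/DTT/glycerol buffer. Each pool held DNA-barcoded human transcription factors, expressed in yeast as GST fusions and captured on glutathione beads, plus a tag-only sample. Binding signal is a hexamer's read frequency for a factor divided by its frequency in the tag-only sample.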

Experiment [2] addresses T2, ETV3L (Homo sapiens, UniProt Q6ZN32 1-361).
T2 sequence: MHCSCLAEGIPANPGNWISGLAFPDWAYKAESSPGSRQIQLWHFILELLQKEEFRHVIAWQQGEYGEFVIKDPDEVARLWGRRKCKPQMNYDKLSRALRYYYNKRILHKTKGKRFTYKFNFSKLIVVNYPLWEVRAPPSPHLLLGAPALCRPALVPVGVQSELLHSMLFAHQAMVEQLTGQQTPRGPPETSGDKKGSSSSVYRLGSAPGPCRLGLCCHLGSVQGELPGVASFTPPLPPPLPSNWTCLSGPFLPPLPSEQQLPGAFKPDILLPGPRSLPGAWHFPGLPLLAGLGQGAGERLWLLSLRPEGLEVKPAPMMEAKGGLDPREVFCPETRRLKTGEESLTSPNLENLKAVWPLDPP
A digest of the protocol:
as §1

Experiment [3] deals with T3, ETS2 (Homo sapiens, UniProt P15036 1-469).
T3 sequence: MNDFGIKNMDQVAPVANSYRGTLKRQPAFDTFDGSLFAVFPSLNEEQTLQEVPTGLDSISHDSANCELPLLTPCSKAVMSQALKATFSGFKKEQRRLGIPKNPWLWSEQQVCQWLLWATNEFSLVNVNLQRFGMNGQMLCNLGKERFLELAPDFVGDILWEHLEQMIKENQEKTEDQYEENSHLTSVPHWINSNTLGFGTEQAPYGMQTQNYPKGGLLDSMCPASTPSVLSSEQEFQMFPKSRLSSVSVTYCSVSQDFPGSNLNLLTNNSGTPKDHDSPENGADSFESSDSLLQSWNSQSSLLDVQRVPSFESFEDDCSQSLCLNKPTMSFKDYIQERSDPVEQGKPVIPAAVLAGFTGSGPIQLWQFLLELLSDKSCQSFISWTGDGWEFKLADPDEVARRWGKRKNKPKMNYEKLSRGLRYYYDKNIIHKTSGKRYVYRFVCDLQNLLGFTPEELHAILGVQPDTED
Put shortly: as §1

Experiment [4] has as its target T4, SPDEF (Homo sapiens, UniProt O95238 1-335).
T4 sequence: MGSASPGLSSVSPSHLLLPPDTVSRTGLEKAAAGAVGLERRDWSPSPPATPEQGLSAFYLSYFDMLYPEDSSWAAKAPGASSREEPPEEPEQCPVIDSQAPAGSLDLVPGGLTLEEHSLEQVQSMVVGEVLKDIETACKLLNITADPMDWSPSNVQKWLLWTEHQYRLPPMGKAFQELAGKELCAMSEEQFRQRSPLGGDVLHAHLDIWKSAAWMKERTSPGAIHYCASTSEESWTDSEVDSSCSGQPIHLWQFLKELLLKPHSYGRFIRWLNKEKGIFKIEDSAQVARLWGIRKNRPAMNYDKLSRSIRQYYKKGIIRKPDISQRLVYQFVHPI
Put shortly: as §1

Experiment [5] addresses T5, ETV7 (Homo sapiens, UniProt Q9Y603 1-341).
T5 sequence: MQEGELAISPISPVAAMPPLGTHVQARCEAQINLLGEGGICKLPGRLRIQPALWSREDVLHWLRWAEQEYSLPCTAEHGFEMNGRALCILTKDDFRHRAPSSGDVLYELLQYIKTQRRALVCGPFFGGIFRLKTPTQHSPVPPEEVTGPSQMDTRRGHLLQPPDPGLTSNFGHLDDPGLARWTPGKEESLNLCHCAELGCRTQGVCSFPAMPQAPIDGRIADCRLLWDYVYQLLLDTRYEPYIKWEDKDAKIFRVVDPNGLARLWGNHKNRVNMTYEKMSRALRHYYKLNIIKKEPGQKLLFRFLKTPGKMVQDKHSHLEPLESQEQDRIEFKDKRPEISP
Put shortly: as §1

In experiment [6] the target is T6, ELF5 (Homo sapiens, UniProt Q9UKW6-2 1-255).
T6 sequence: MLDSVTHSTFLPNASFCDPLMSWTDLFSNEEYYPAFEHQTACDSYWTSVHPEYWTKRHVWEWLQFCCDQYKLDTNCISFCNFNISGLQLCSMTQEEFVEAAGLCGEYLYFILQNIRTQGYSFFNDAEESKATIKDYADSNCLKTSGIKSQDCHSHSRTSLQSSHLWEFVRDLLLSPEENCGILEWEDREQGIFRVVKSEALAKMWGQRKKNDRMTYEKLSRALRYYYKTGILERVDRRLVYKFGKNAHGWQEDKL
A digest of the protocol: as §1

In experiment [7] the target is T7, ETV3 (Homo sapiens, UniProt P41162-2 1-143).
T7 sequence: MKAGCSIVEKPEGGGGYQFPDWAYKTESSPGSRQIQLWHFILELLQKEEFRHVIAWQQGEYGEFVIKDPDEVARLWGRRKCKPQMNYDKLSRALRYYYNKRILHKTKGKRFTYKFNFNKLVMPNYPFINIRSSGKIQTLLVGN
Put shortly:
as §1

Experiment [8] deals with ETV6 (Homo sapiens, UniProt P41212 1-452). A digest of the protocol: as §1
Chain of ETV6 (P41212 whole entry): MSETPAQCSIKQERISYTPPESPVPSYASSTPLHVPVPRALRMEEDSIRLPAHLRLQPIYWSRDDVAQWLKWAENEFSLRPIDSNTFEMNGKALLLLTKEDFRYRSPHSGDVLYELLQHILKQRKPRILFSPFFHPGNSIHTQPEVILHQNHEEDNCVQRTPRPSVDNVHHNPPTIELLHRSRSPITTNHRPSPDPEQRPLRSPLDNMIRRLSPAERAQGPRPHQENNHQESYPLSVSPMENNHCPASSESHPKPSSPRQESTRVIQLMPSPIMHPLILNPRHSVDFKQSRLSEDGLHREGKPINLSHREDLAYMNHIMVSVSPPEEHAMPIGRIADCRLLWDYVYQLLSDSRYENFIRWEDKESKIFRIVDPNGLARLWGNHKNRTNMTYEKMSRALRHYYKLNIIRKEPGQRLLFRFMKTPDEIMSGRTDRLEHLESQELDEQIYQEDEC

As to TTTCGT, the binding signal in experiment [1] was 1.21 fold enrichment (6-mer frequency, TF over GST control); in experiment [2] it was 1.46 fold enrichment (6-mer frequency, TF over GST control); in experiment [3], 1.37 fold enrichment (6-mer frequency, TF over GST control); in experiment [4], 1.42 fold enrichment (6-mer frequency, TF over GST control); in experiment [5] it was 1.34 fold enrichment (6-mer frequency, TF over GST control); in experiment [6] it was 1.33 fold enrichment (6-mer frequency, TF over GST control). For the same sequence, the binding signal in experiment [7] is 1.4 fold enrichment (6-mer frequency, TF over GST control); in experiment [8], 1.35 fold enrichment (6-mer frequency, TF over GST control).
For TTCCTA, the binding signal was 1.54 fold enrichment (6-mer frequency, TF over GST control) in experiment [1]; 1.57 fold enrichment (6-mer frequency, TF over GST control) in experiment [2]; 1.8 fold enrichment (6-mer frequency, TF over GST control) in experiment [3]; 1.6 fold enrichment (6-mer frequency, TF over GST control) in experiment [4]; 1.64 fold enrichment (6-mer frequency, TF over GST control) in experiment [5]; 2.04 fold enrichment (6-mer frequency, TF over GST control) in experiment [6]. The binding signal in experiment [7] was 1.89 fold enrichment (6-mer frequency, TF over GST control); in experiment [8], 1.99 fold enrichment (6-mer frequency, TF over GST control).
In the case of TCACTC, the binding signal was 1.27 fold enrichment (6-mer frequency, TF over GST control) in experiment [1]; 1.16 fold enrichment (6-mer frequency, TF over GST control) in experiment [2]; 1.23 fold enrichment (6-mer frequency, TF over GST control) in experiment [3]; 1.12 fold enrichment (6-mer frequency, TF over GST control) in experiment [4]; 1.2 fold enrichment (6-mer frequency, TF over GST control) in experiment [5]; 1.1 fold enrichment (6-mer frequency, TF over GST control) in experiment [6]. Moreover, the binding signal is 1.22 fold enrichment (6-mer frequency, TF over GST control) in experiment [7] and 1.19 fold enrichment (6-mer frequency, TF over GST control) in experiment [8].
Consider ACCTCT, for which the binding signal in experiment [1] was 1.52 fold enrichment (6-mer frequency, TF over GST control); in experiment [2], 1.32 fold enrichment (6-mer frequency, TF over GST control); in experiment [3], 1.23 fold enrichment (6-mer frequency, TF over GST control); in experiment [4], 1.4 fold enrichment (6-mer frequency, TF over GST control); in experiment [5] it was 1.48 fold enrichment (6-mer frequency, TF over GST control); in experiment [6], 1.34 fold enrichment (6-mer frequency, TF over GST control). In addition, the binding signal in experiment [7] is 1.4 fold enrichment (6-mer frequency, TF over GST control); in experiment [8] it was 1.39 fold enrichment (6-mer frequency, TF over GST control).
TTCGCT: the binding signal in experiment [1] is 1.4 fold enrichment (6-mer frequency, TF over GST control); in experiment [2] it was 1.24 fold enrichment (6-mer frequency, TF over GST control); in experiment [3] it was 1.3 fold enrichment (6-mer frequency, TF over GST control); in experiment [4], 1.2 fold enrichment (6-mer frequency, TF over GST control); in experiment [5], 1.34 fold enrichment (6-mer frequency, TF over GST control); in experiment [6], 1.23 fold enrichment (6-mer frequency, TF over GST control). Further, the binding signal in experiment [7] is 1.23 fold enrichment (6-mer frequency, TF over GST control); in experiment [8], 1.23 fold enrichment (6-mer frequency, TF over GST control).
On to GACTCC, for which the binding signal was 1.32 fold enrichment (6-mer frequency, TF over GST control) in experiment [1]; 1.27 fold enrichment (6-mer frequency, TF over GST control) in experiment [2]; 1.29 fold enrichment (6-mer frequency, TF over GST control) in experiment [3]; 1.41 fold enrichment (6-mer frequency, TF over GST control) in experiment [4]; 1.23 fold enrichment (6-mer frequency, TF over GST control) in experiment [5]; 1.16 fold enrichment (6-mer frequency, TF over GST control) in experiment [6]. Besides, the binding signal is 1.35 fold enrichment (6-mer frequency, TF over GST control) in experiment [7] and 1.18 fold enrichment (6-mer frequency, TF over GST control) in experiment [8].
Consider TCCATG, for which the binding signal is 1.1 fold enrichment (6-mer frequency, TF over GST control) in experiment [1]; 1.17 fold enrichment (6-mer frequency, TF over GST control) in experiment [2]; 1.1 fold enrichment (6-mer frequency, TF over GST control) in experiment [3]; 1.1 fold enrichment (6-mer frequency, TF over GST control) in experiment [4]; 1.03 fold enrichment (6-mer frequency, TF over GST control) in experiment [5]; 1.11 fold enrichment (6-mer frequency, TF over GST control) in experiment [6]. Besides, the binding signal in experiment [7] was 1.19 fold enrichment (6-mer frequency, TF over GST control); in experiment [8], 1.2 fold enrichment (6-mer frequency, TF over GST control).
